The source of these data is PubChem BioAssay (NCI).

Test [1] is described as follows: NCI Yeast Anticancer Drug Screen. Data for the rad50 strain (AID 155).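 Also: 0% = growth of vehicle-only cultures of the same strain.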 The settings on record: S. cerevisiae rad50 strain growth inhibition, hits give high values. The method, boiled down:
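Inhibition values express reduced yeast growth in compound-treated cultures relative to vehicle-treated controls.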

A short description of test [2]: NCI Yeast Anticancer Drug Screen. Data for the mec2-1 strain (AID 157). The settings on record: S. cerevisiae mec2-1 strain, hits give high values. The method, boiled down: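 mec2-1 yeast strain, carrying an alteration in DNA damage repair or cell cycle control, was exposed to compounds; growth inhibition was measured relative to vehicle-treated controls.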
Test [3] can be described thus: NCI Yeast Anticancer Drug Screen. Data for the sgs1 mgt1 strain (AID 161).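 Also: 0% = growth of cultures given vehicle only.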 The settings on record: S. cerevisiae sgs1 mgt1 strain, hits give high values. The method, boiled down: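 This yeast growth screen uses a strain with defined DNA-repair lesions; compound-treated growth is compared with vehicle-treated growth.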
Test [4] is described as follows: NCI Yeast Anticancer Drug Screen. Data for the cln2 rad14 strain (AID 165).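 Also: 0% = growth equal to vehicle treated cultures.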 The settings on record: S. cerevisiae cln2 rad14 strain, hits give high values. An outline of the steps: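 Yeast carrying cln2 and rad14 alterations (cell cycle control and DNA damage repair) were exposed to compounds. Growth inhibition was measured against vehicle-treated controls.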
Test [5] in a line: NCI Yeast Anticancer Drug Screen. Data for the bub3 strain (AID 167). The settings on record: S. cerevisiae bub3 mutant strain, hits give high values. An outline of the steps:
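Steps: expose the mutant yeast strain to compound; grow alongside vehicle-treated cultures; measure growth; express inhibition against the vehicle cultures.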

Test [6] is described as follows: NCI Yeast Anticancer Drug Screen. Data for the mlh1 rad18 strain (AID 175). The settings on record: S. cerevisiae mlh1 rad18 strain growth inhibition, hits give high values. An outline of the steps: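 Growth inhibition of the yeast strain was measured after compound exposure and expressed relative to vehicle-treated controls. The strain carries defined defects in DNA damage repair.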

The mark [7] stands for this setting: at 5.0 µM (retest, dose inferred, filed as 0.5).
[8] abbreviates: at 50.0 µM (retest, dose inferred, filed as 5.0).

Structures are written as SMILES. Compounds without any hit were thinned out: in the full panel of roughly 79,000, 15% have a hit. Values without a mark were called inactive. Calls of active or inactive are those of the source. Rule as the data show it: active = growth inhibition above about 70%; inactive = the rest.

Turning to `CCOC(=O)c1cccc(C)c1C(=O)c1ccc(C)cc1C`, the growth inhibition was 3% in test [1] (setting [7]); 66% in test [1] (setting [8]); 38.9% in test [1] (at 50.0 µM); 4% in test [2] (setting [7]); 79% (active) in test [2] (setting [8]); 79.3% (active) in test [2] (at 50.0 µM). The growth inhibition in test [3] (setting [7]) is 0%; in test [3] (setting [8]), -36%; in test [3] (at 50.0 µM), 47.3%; in test [4] (setting [7]), 6%; in test [4] (setting [8]), -1%; in test [4] (at 50.0 µM) it was -9.5%. For the same molecule, the growth inhibition was -4% in test [5] (setting [7]); 24% in test [5] (setting [8]); 82.8% (active) in test [5] (at 50.0 µM); -2% in test [6] (setting [7]); 41% in test [6] (setting [8]); 59.6% in test [6] (at 50.0 µM).
`CC1=NOC(=O)/C1=C/c1ccc(Cl)c(Cl)c1`: the growth inhibition was -2% in test [1] (setting [7]); 70% (active) in test [1] (setting [8]); 31.9% in test [1] (at 50.0 µM); 10% in test [2] (setting [7]); 20% in test [2] (setting [8]); 36.7% in test [2] (at 50.0 µM). In addition, the growth inhibition was -11% in test [3] (setting [7]); 31% in test [3] (setting [8]); 52.5% in test [3] (at 50.0 µM); 8% in test [4] (setting [7]); 61% in test [4] (setting [8]); 2.1% in test [4] (at 50.0 µM). Besides, the growth inhibition was -3% in test [5] (setting [7]); 71% (active) in test [5] (setting [8]); 33.9% in test [5] (at 50.0 µM); -10% in test [6] (setting [7]); 45% in test [6] (setting [8]); 43.1% in test [6] (at 50.0 µM).
As for `Cc1c2cc[n+](C)cc2c(C)c2c1[nH]c1ccc(Cl)cc12`, the growth inhibition was 43% in test [1] (setting [7]); 97% (active) in test [1] (setting [8]); 90.2% (active) in test [1] (at 50.0 µM); 28% in test [2] (setting [7]); 99% (active) in test [2] (setting [8]); 92.4% (active) in test [2] (at 50.0 µM). Moreover, the growth inhibition in test [3] (setting [7]) was 48%; in test [3] (setting [8]) it was 99% (active); in test [3] (at 50.0 µM), 93% (active); in test [4] (setting [7]) it was 35%; in test [4] (setting [8]) it was 98% (active); in test [4] (at 50.0 µM), 92.1% (active). Further, the growth inhibition is 42% in test [5] (setting [7]); 99% (active) in test [5] (setting [8]); 91.6% (active) in test [5] (at 50.0 µM); 51% in test [6] (setting [7]); 99% (active) in test [6] (setting [8]); 91% (active) in test [6] (at 50.0 µM).
As to `O=C(/C=C/c1cccnc1)c1cc(Cl)ccc1O`, the growth inhibition in test [1] (setting [7]) is 3%; in test [1] (setting [8]), 61%; in test [1] (at 50.0 µM), 86.9% (active); in test [2] (setting [7]), 3%; in test [2] (setting [8]), 40%; in test [2] (at 50.0 µM), 23.9%. Further, the growth inhibition in test [3] (setting [7]) was -3%; in test [3] (setting [8]), 22%; in test [3] (at 50.0 µM), 56.9%; in test [4] (setting [7]), 1%; in test [4] (setting [8]) it was 24%; in test [4] (at 50.0 µM), 26.6%. Also, the growth inhibition in test [5] (setting [7]) was 1%; in test [5] (setting [8]), 71% (active); in test [5] (at 50.0 µM) it was 5.2%; in test [6] (setting [7]) it was 5%; in test [6] (setting [8]) it was 48%; in test [6] (at 50.0 µM), 42.5%.
Regarding `C(=C\c1cccc2ccccc12)/c1ccncc1`, the growth inhibition in test [1] (setting [7]) is 8%; in test [1] (setting [8]), 97% (active); in test [1] (at 50.0 µM), 98.9% (active); in test [2] (setting [7]), -19%; in test [2] (setting [8]), 99% (active); in test [2] (at 50.0 µM), 99.2% (active). The growth inhibition is -14% in test [3] (setting [7]); 98% (active) in test [3] (setting [8]); 99.2% (active) in test [3] (at 50.0 µM); -2% in test [4] (setting [7]); 96% (active) in test [4] (setting [8]); 99% (active) in test [4] (at 50.0 µM). Also, the growth inhibition is 4% in test [5] (setting [7]); 97% (active) in test [5] (setting [8]); 98.5% (active) in test [5] (at 50.0 µM); -11% in test [6] (setting [7]); 98% (active) in test [6] (setting [8]); 99.1% (active) in test [6] (at 50.0 µM).
In the case of `CC/C=C\C/C=C\C/C=C\CCCCCCCC(=O)OCC(O)CO` (configuration not stated), the growth inhibition was 0% in test [1] (setting [7]); 4% in test [1] (setting [8]); 22.9% in test [1] (at 50.0 µM); 0% in test [2] (setting [7]); 37% in test [2] (setting [8]); 88.1% (active) in test [2] (at 50.0 µM). For the same molecule, the growth inhibition was 0% in test [3] (setting [7]); 48% in test [3] (setting [8]); 86.8% (active) in test [3] (at 50.0 µM); 1% in test [4] (setting [7]); 10% in test [4] (setting [8]); 42.9% in test [4] (at 50.0 µM). The growth inhibition was -2% in test [5] (setting [7]); 83% (active) in test [5] (setting [8]); 53.4% in test [5] (at 50.0 µM); 2% in test [6] (setting [7]); 24% in test [6] (setting [8]); 52.5% in test [6] (at 50.0 µM).
On to `COC12C=CC(CC1)c1c2c(O)c2ccncc2c1O` (configuration not stated), for which the growth inhibition in test [1] (setting [7]) was 9%; in test [1] (setting [8]) it was 89% (active); in test [1] (at 50.0 µM) it was 58.1%; in test [2] (setting [7]), -3%; in test [2] (setting [8]) it was 81% (active); in test [2] (at 50.0 µM), 56.7%. In addition, the growth inhibition in test [3] (setting [7]) is 4%; in test [3] (setting [8]), 87% (active); in test [3] (at 50.0 µM), 70%; in test [4] (setting [7]), -3%; in test [4] (setting [8]), 68%; in test [4] (at 50.0 µM), 55.9%. For the same molecule, the growth inhibition in test [5] (setting [7]) is 18%; in test [5] (setting [8]), 95% (active); in test [5] (at 50.0 µM), 59.8%; in test [6] (setting [7]) it was -3%; in test [6] (setting [8]), 86% (active); in test [6] (at 50.0 µM), 64.8%.
Take `O=C(/C=N/O)c1c(-c2ccccc2)[nH]c(-c2ccccc2)c1-c1ccccc1`: the growth inhibition in test [1] (setting [7]) is 4%; in test [1] (setting [8]), 75% (active); in test [1] (at 50.0 µM) it was 94.2% (active); in test [2] (setting [7]), 5%; in test [2] (setting [8]) it was 77% (active); in test [2] (at 50.0 µM), 77.8% (active). Besides, the growth inhibition in test [3] (setting [7]) was 7%; in test [3] (setting [8]), 90% (active); in test [3] (at 50.0 µM), 96.3% (active); in test [4] (setting [7]), 1%; in test [4] (setting [8]), 33%; in test [4] (at 50.0 µM), 91% (active). For the same molecule, the growth inhibition was 11% in test [5] (setting [7]); 13% in test [5] (setting [8]); 85.7% (active) in test [5] (at 50.0 µM); 31% in test [6] (setting [7]); 93% (active) in test [6] (setting [8]); 96% (active) in test [6] (at 50.0 µM).
Consider `O=C(O)c1ccc(NCc2c(O)ccc3ccccc23)cc1`, for which the growth inhibition in test [1] (setting [7]) was 5%; in test [1] (setting [8]) it was 26%; in test [1] (at 50.0 µM) it was 4%; in test [2] (setting [7]), 9%; in test [2] (setting [8]), 29%; in test [2] (at 50.0 µM), 17.4%. In addition, the growth inhibition in test [3] (setting [7]) was 11%; in test [3] (setting [8]) it was 15%; in test [3] (at 50.0 µM) it was 45.2%; in test [4] (setting [7]), -3%; in test [4] (setting [8]), 15%; in test [4] (at 50.0 µM) it was -13.9%. Moreover, the growth inhibition in test [5] (setting [7]) is 4%; in test [5] (setting [8]), 28%; in test [5] (at 50.0 µM) it was 48.1%; in test [6] (setting [7]), 9%; in test [6] (setting [8]), 26%; in test [6] (at 50.0 µM), 19.1%.
